In PubChem BioAssay AID1159580 (chemical genetic matrix, 2015):
Hit rate of the full screen: of about 5,500 compounds, about 2,000 (36%) were called active. Not shown: some 18% with an inconclusive outcome. Cut-off read from the data, not from the text of the source: active = normalized growth mostly below about 0.91 (no sharp cut-off); inconclusive = no clear call, values can overlap the other calls; inactive = mostly above about 0.92. This is one part of the list.

Assay: chemical genetic growth profiling, strain panel (AID 1159580);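 note: tested at 20 µM; growth read once vehicle control cultures reached saturation at 30 °C; 1 = growth at the plate median or of vehicle wells; lower values mean less growth of the strain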
Conditions: growth OD
[1] = S. cerevisiae deletion strains, locus YDL101C, strain DUN1, stronger effect = lower value
[2] = S. cerevisiae deletion strains, locus YHR030C, strain SLT2, stronger effect = lower value

Measured: normalized growth

Cc1c(S(=O)(=O)Nc2cccc([N+](=O)[O-])c2)sc2ccc(Cl)cc12
inactive: S. cerevisiae deletion strains, locus YAR019C, strain CDC15, stronger effect = lower value 0.965 | S. cerevisiae deletion strains, locus YBL105C, strain PKC1, stronger effect = lower value 0.973 | S. cerevisiae deletion strains, locus YBR135W, strain CKS1, stronger effect = lower value 0.968 | S. cerevisiae deletion strains, locus YBR136W, strain MEC1, stronger effect = lower value 0.973 | S. cerevisiae deletion strains, locus YBR160W, strain CDC28, stronger effect = lower value 0.967 | S. cerevisiae deletion strains, locus YDL017W, strain CDC7, stronger effect = lower value 0.972 | S. cerevisiae deletion strains, locus YDL028C, strain MPS1, stronger effect = lower value 0.979 | [1] 0.963 | S. cerevisiae deletion strains, locus YDL108W, strain KIN28, stronger effect = lower value 0.981 | S. cerevisiae deletion strains, locus YDL132W, strain cdc53, stronger effect = lower value 0.955 | S. cerevisiae deletion strains, locus YDL214C, strain PRR2, stronger effect = lower value 0.991 | S. cerevisiae deletion strains, locus YDR052C, strain DBF4, stronger effect = lower value 0.958 | S. cerevisiae deletion strains, locus YDR054C, strain cdc34, stronger effect = lower value 0.969 | S. cerevisiae deletion strains, locus YDR226W, strain ADK1, stronger effect = lower value 0.966 | S. cerevisiae deletion strains, locus YDR477W, strain SNF1, stronger effect = lower value 0.979 | S. cerevisiae deletion strains, locus YER123W, strain YCK3, stronger effect = lower value 1.01 | S. cerevisiae deletion strains, locus YER133W, strain GLC7, stronger effect = lower value 0.982 | S. cerevisiae deletion strains, locus YFL009W, strain cdc4, stronger effect = lower value 0.97 | S. cerevisiae deletion strains, locus YFL029C, strain CAK1, stronger effect = lower value 0.97 | S. cerevisiae deletion strains, locus YFR003C, strain YPI1, stronger effect = lower value 0.98 | S. cerevisiae deletion strains, locus YFR019W, strain FAB1, stronger effect = lower value 0.975 | S. cerevisiae deletion strains, locus YFR028C, strain CDC14, stronger effect = lower value 0.973 | S. cerevisiae deletion strains, locus YGR040W, strain KSS1, stronger effect = lower value 0.96 | S. cerevisiae deletion strains, locus YGR052W, strain FMP48, stronger effect = lower value 1.09 | S. cerevisiae deletion strains, locus YGR092W, strain DBF2, stronger effect = lower value 0.932 | S. cerevisiae deletion strains, locus YHR079C, strain IRE1, stronger effect = lower value 0.913 | S. cerevisiae deletion strains, locus YHR082C, strain KSP1, stronger effect = lower value 1.01 | S. cerevisiae deletion strains, locus YHR205W, strain SCH9, stronger effect = lower value 0.986 | S. cerevisiae deletion strains, locus YIL147C, strain SLN1, stronger effect = lower value 0.976 | S. cerevisiae deletion strains, locus YJL095W, strain BCK1, stronger effect = lower value 0.979 | S. cerevisiae deletion strains, locus YJL128C, strain PBS2, stronger effect = lower value 0.963 | S. cerevisiae deletion strains, locus YJL157C, strain FAR1, stronger effect = lower value 1.01 | S. cerevisiae deletion strains, locus YJR016C, strain ILV3, stronger effect = lower value 0.969 | S. cerevisiae deletion strains, locus YJR066W, strain TOR1 (second series), stronger effect = lower value 0.999 | S. cerevisiae deletion strains, locus YJR066W, strain TOR1, stronger effect = lower value 1.03 | S. cerevisiae deletion strains, locus YKL048C, strain ELM1, stronger effect = lower value 0.967 | S. cerevisiae deletion strains, locus YKL067W, strain YNK1, stronger effect = lower value 0.99 | S. cerevisiae deletion strains, locus YKL101W, strain HSL1, stronger effect = lower value 0.981 | S. cerevisiae deletion strains, locus YKL193C, strain SDS22, stronger effect = lower value 0.971 | S. cerevisiae deletion strains, locus YKL203C, strain TOR2, stronger effect = lower value 1 | S. cerevisiae deletion strains, locus YLR113W, strain HOG1, stronger effect = lower value 0.878 | S. cerevisiae deletion strains, locus YLR133W, strain CKI1, stronger effect = lower value 0.989 | S. cerevisiae deletion strains, locus YLR403W, strain SFP1, stronger effect = lower value 0.954 | S. cerevisiae deletion strains, locus YML070W, strain DAK1, stronger effect = lower value 0.974 | S. cerevisiae deletion strains, locus YMR001C, strain CDC5, stronger effect = lower value 0.974 | S. cerevisiae deletion strains, locus YMR205C, strain PFK2 (second series), stronger effect = lower value 0.992 | S. cerevisiae deletion strains, locus YMR277W, strain FCP1, stronger effect = lower value 0.989 | S. cerevisiae deletion strains, locus YNL006W, strain LST8, stronger effect = lower value 0.966 | S. cerevisiae deletion strains, locus YNL020C, strain ARK1, stronger effect = lower value 0.972 | S. cerevisiae deletion strains, locus YNL161W, strain CBK1, stronger effect = lower value 0.971 | S. cerevisiae deletion strains, locus YNL183C, strain NPR1, stronger effect = lower value 0.926 | S. cerevisiae deletion strains, locus YNL207W, strain RIO2, stronger effect = lower value 0.983 | S. cerevisiae deletion strains, locus YNL222W, strain SSU72, stronger effect = lower value 0.966 | S. cerevisiae deletion strains, locus YNL307C, strain MCK1 (second series), stronger effect = lower value 0.988 | S. cerevisiae deletion strains, locus YOL078W, strain AVO1, stronger effect = lower value 0.975 | S. cerevisiae deletion strains, locus YOL136C, strain PFK27, stronger effect = lower value 0.968 | S. cerevisiae deletion strains, locus YOR061W, strain CKA2, stronger effect = lower value 0.966 | S. cerevisiae deletion strains, locus YOR119C, strain RIO1, stronger effect = lower value 1.08 | S. cerevisiae deletion strains, locus YOR231W, strain MKK1, stronger effect = lower value 0.955 | S. cerevisiae deletion strains, locus YOR329C, strain SCD5, stronger effect = lower value 0.971 | S. cerevisiae deletion strains, locus YPL031C, strain PHO85, stronger effect = lower value 0.985 | S. cerevisiae deletion strains, locus YPL153C, strain RAD53, stronger effect = lower value 0.962 | S. cerevisiae deletion strains, locus YPL204W, strain HRR25, stronger effect = lower value 0.964 | S. cerevisiae deletion strains, locus YPL209C, strain IPL1, stronger effect = lower value 0.973 | S. cerevisiae deletion strains, locus YPL256C, strain CLN2, stronger effect = lower value 0.926 | S. cerevisiae deletion strains, locus YPR025C, strain CCL1, stronger effect = lower value 0.97 | S. cerevisiae deletion strains, locus YPR106W, strain ISR1, stronger effect = lower value 0.971 | S. cerevisiae deletion strains, locus YPR111W, strain DBF20, stronger effect = lower value 0.965 | S. cerevisiae deletion strains, strain NNK1, stronger effect = lower value 0.951 | S. cerevisiae deletion strains, strain TSCII, stronger effect = lower value 0.964
active: [2] 0.752

Cc1nn(-c2ccccc2)nc1-c1nnc(-c2ccc(Cl)cc2)o1
inactive: S. cerevisiae deletion strains, locus YAL013W, strain DEP1, stronger effect = lower value 1.02 | S. cerevisiae deletion strains, locus YBR229C, strain ROT2, stronger effect = lower value 1.01 | S. cerevisiae deletion strains, locus YCL061C, strain MRC1, stronger effect = lower value 0.986 | [1] 0.995 | S. cerevisiae deletion strains, locus YDL134C, strain PPH21, stronger effect = lower value 1 | S. cerevisiae deletion strains, locus YDR150W, strain NUM1, stronger effect = lower value 1 | S. cerevisiae deletion strains, locus YEL061C, strain CIN8, stronger effect = lower value 1.01 | S. cerevisiae deletion strains, locus YGR078C, strain PAC10, stronger effect = lower value 0.993 | S. cerevisiae deletion strains, locus YGR229C, strain SMI1, stronger effect = lower value 1.01 | [2] 1.03 | S. cerevisiae deletion strains, locus YHR087W, strain rtc3, stronger effect = lower value 1.04 | S. cerevisiae deletion strains, locus YJR043C, strain POL32, stronger effect = lower value 1.02 | S. cerevisiae deletion strains, locus YJR075W, strain HOC1, stronger effect = lower value 1 | S. cerevisiae deletion strains, locus YKL190W, strain CNB1, stronger effect = lower value 1.01 | S. cerevisiae deletion strains, locus YLR039C, strain RIC1, stronger effect = lower value 1.04 | S. cerevisiae deletion strains, locus YLR058C, strain SHM2 (second series), stronger effect = lower value 1.02 | S. cerevisiae deletion strains, locus YLR085C, strain ARP6, stronger effect = lower value 1.03 | S. cerevisiae deletion strains, locus YLR262C, strain YPT6, stronger effect = lower value 1.03 | S. cerevisiae deletion strains, locus YML094W, strain GIM5, stronger effect = lower value 1.04 | S. cerevisiae deletion strains, locus YMR219W, strain ESC1, stronger effect = lower value 0.998 | S. cerevisiae deletion strains, locus YMR263W, strain SAP30, stronger effect = lower value 1.05 | S. cerevisiae deletion strains, locus YMR307W, strain GAS1, stronger effect = lower value 1.07 | S. cerevisiae deletion strains, locus YNL153C, strain GIM3, stronger effect = lower value 1 | S. cerevisiae deletion strains, locus YNL298W, strain CLA4 (second series), stronger effect = lower value 1.01 | S. cerevisiae deletion strains, locus YNL322C, strain KRE1, stronger effect = lower value 0.988 | S. cerevisiae deletion strains, locus YNR030W, strain Alg12, stronger effect = lower value 1.03 | S. cerevisiae deletion strains, locus YPL055C, strain LGE1, stronger effect = lower value 1.01 | S. cerevisiae deletion strains, locus YPL241C, strain CIN2, stronger effect = lower value 1 | S. cerevisiae deletion strains, locus YPR135W, strain CTF4, stronger effect = lower value 0.98 | S. cerevisiae strains, strain wild type, stronger effect = lower value 1.01
